Source: PubChem BioAssay (Tox21)
Records with an inconclusive call do not appear. Active and inactive are the calls of the source. Unless noted, calls come from the whole dose curve; as a rule, active = well fitted curve in the direction sought with a large enough effect in the repeat runs; inconclusive = weak or mixed curves; inactive = no such curve, though single readings can be large; an effect the other way counts as inactive or inconclusive.

How the values were obtained:
[1] = A CellTox Green Cytotoxicity Assay to monitor cytotoxicity in HepG2 cells - 8 hour (AID 1224890); note: nearly all actives have a fitted effect of over 45% in size
Procedure, shortened: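 Cells and non-lytic dye reagent are dispensed together (600 HepG2 cells/well) and incubated 5 h before DMSO compound transfer. Kinetic fluorescence is then recorded in the same wells during 40 h at 37 C.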

[2] = qHTS assay to identify small molecule antagonists of the estrogen receptor alpha (ER-alpha) signaling pathway using the BG1 cell line in the presence of 0.1 nM 17-beta-estradiol - cell viability counter screen (AID 1259241); note: nearly all actives have a fitted effect of over 40% in size
Procedure, shortened: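 Viability in VM7Luc4E2 cells after 22 hr compound exposure under 0.1 nM 17beta-estradiol stimulation, by CellTiter-Fluor.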

[3] = qHTS assay to identify small molecule antagonists of the androgen receptor (AR) signaling pathway using the MDA cell line in the presence of 0.5 nM R1881 - cell viability counter screen (AID 1259242); note: nearly all actives have a fitted effect of over 45% in size
Procedure, shortened: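 Steps: plate MDA-kb2 cells, rest 5 hr at 37C without CO2; pin in compounds in DMSO; add R1881 to 0.5 nM final; incubate 16 hr; add CellTiter-Fluor, 30 min; read fluorescence.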

[4] = biological target: Androgen receptor (Homo sapiens) (UniProt P10275); experiment: qHTS assay to identify small molecule antagonists of the androgen receptor (AR) signaling pathway using the MDA cell line in the presence of 0.5 nM R1881 (AID 1259243); note: nearly all actives have a fitted effect of over 50% in size
Procedure, shortened: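 Stably transfected MDA-kb2 cells express luciferase from an MMTV promoter bearing both AR and GR response elements. Compounds plus 0.5 nM R1881 (final) were incubated 16 hr at 37C without CO2, then luminescence measured.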

[5] = qHTS assay to identify small molecule HDAC inhibitors (AID 1259364);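 note: wild-type HCT-116 cells with endogenous class I/II HDAC activity; top concentration of the series differs between compounds; nearly all actives have a fitted effect of over 45% in size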
Procedure, shortened: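 Cells (HCT-116, wild type) are seeded at 1,500 per well, incubated overnight, treated with compound in DMSO for 2 hr, then developed with HDAC-Glo I/II reagent for 30 min at room temperature.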

[6] = qHTS assay to identify small molecule HDAC inhibitors - cell viability counter screen (AID 1259365); note: series mostly up to about 92 µM; nearly all actives have a fitted effect of over 50% in size
Procedure, shortened: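 Cytotoxicity was gauged in wild-type HCT-116 cells after a brief 2hr treatment with DMSO-dissolved compounds at 37C and 5% CO2, using CellTiter-Glo luminescence developed for 30min at room temperature.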

[7] = qHTS assay to identify small molecule agonists of the sonic hedgehog signaling (Shh) pathway - cell viability counter screen (AID 1259366); note: nearly all actives have a fitted effect of over 50% in size
Procedure, shortened: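 Stable Gli1-Luc NIH/3T3 clone, 2,000 cells/well. Compound exposure 24hr at 37C. Read-out: CellTiter-Fluor fluorescence.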

[8] = qHTS assay to identify small molecule antagonists of the sonic hedgehog signaling (Shh) pathway - cell viability counter screen (AID 1259367); note: nearly all actives have a fitted effect of over 55% in size
Procedure, shortened: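 Viability was read by CellTiter-Fluor fluorescence in the same wells, reagent added 23 hr into compound treatment and incubated 1 hr at 37C. The 3T3 Gli1-Luc reporter cells (2,000/well) received conditioned medium after compound and ran 24 hr.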

[9] = qHTS assay to identify small molecule agonists of the sonic hedgehog signaling (Shh) pathway (AID 1259368; calls by dose curve;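 note: NIH/3T3-derived 3T3Gli1-Luc cells carrying a stable Gli1-driven firefly luciferase reporter; series mostly up to about 92 µM; nearly all actives have a fitted effect of over 15% in size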)
Procedure, shortened: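 Cells of a mouse NIH/3T3 clone stably expressing luciferase under the Gli1 transcriptional response element are exposed to test chemicals for 24 hr at 37 C. Pathway activation is detected as a rise in luminescence.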

[10] = qHTS assay to identify small molecule antagonists of the sonic hedgehog signaling (Shh) pathway (AID 1259369; calls by dose curve; note: nearly all actives have a fitted effect of over 45% in size)
Procedure, shortened: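 Cells are plated and held 4hr at 37 C, compounds (DMSO) are pinned in, conditioned medium is added to stimulate the pathway, and after 24hr luciferase reagent is added for 30min before luminescence is read.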

[11] = biological target: Estrogen receptor beta (Homo sapiens) (UniProt Q92731); experiment: qHTS assay to identify small molecule agonists of the estrogen receptor beta (ER-beta) signaling pathway (AID 1259377; active = well fitted activation curve with a large enough effect in the signal ratio in the repeat runs, not every such curve was filed as active; the % refers to the signal ratio)
Procedure, shortened: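 Measured by fluorescence intensity from a B/G FRET beta-lactamase substrate (2 h, room temperature) in ER-beta-UAS-bla HEK293T cells treated with DMSO-dissolved compounds for 16 hr at 37C and 5% CO2.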

[12] = biological target: Estrogen receptor beta (Homo sapiens) (UniProt Q92731); experiment: qHTS assay to identify small molecule antagonists of the estrogen receptor beta (ER-beta) signaling pathway (AID 1259378; active = well fitted inhibition curve with a large enough effect in the signal ratio in the repeat runs, not every such curve was filed as active; the % refers to the signal ratio)
Procedure, shortened: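 Antagonist mode: compounds added to beta-lactamase reporter HEK293T ER-beta-UAS cells stimulated with E2 (1nM final), 16 hr at 37C. LiveBLAzer B/G FRET substrate, 2 hours room temperature, fluorescence read-out.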

[13] = qHTS assay to identify small molecule agonists of the androgen receptor (AR) signaling pathway in the presence of an antagonist - cell viability counter screen (AID 1259379);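 note: MDA-kb2 human breast cancer cells carrying an MMTV luciferase reporter; series mostly up to about 92 µM; nearly all actives have a fitted effect of over 25% in size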
Procedure, shortened: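 Cytotoxicity is assessed by CellTiter-Fluor in MDA-kb2 cells carrying an MMTV-driven luciferase reporter. Cells receive 3.0uM nilutamide plus compounds at 15 concentrations and incubate 16 hr at 37C without CO2 before fluorescence reading.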

[14] = qHTS assay to identify small molecule agonists of the estrogen receptor beta (ER-beta) signaling pathway - cell viability counter screen (AID 1259380); note: nearly all actives have a fitted effect of over 30% in size
Procedure, shortened: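 Cytotoxicity is measured in parallel with the reporter screen: after 16 hr compound exposure at 37C and a 2 hr LiveBLAzer step, CellTiter-Glo is added to the same ER-beta-UAS-bla HEK293T wells and luminescence read after 30 min.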

[15] = biological target: Androgen receptor (Homo sapiens) (UniProt P10275); experiment: qHTS assay to identify small molecule agonists of the androgen receptor (AR) signaling pathway in the presence of an antagonist (AID 1259381; calls by dose curve; note: nearly all actives have a fitted effect of over 15% in size; note: potency is the fitted concentration of half-maximal effect)
Procedure, shortened: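 Agonist-mode confirmation screen: human MDA-kb2 cells stably expressing luciferase under an MMTV promoter bearing AR and GR response elements, co-treated with 3.0uM nilutamide (final). Luminescence measured after 16hr compound incubation.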

[16] = qHTS assay to identify small molecule antagonists of the estrogen receptor beta (ER-beta) signaling pathway - cell viability counter screen (AID 1259382);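 note: HEK293T cells carrying ER-beta-UAS-bla reporter stimulated with estradiol; series mostly up to about 92 µM; nearly all actives have a fitted effect of over 55% in size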
Procedure, shortened: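 Cytotoxicity counter screen multiplexed with the beta-lactamase antagonist assay: GripTite HEK293T ER-beta-bla cells were treated 16 hr with test chemicals in the presence of 1nM 17-beta-estradiol, and viability was measured by CellTiter-Glo.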

[17] = biological target: Estrogen receptor (Homo sapiens) (UniProt P03372); experiment: qHTS assay to identify small molecule agonists of the estrogen receptor alpha (ER-alpha) signaling pathway in the presence of an antagonist (AID 1259383; calls by dose curve; note: top concentration of the series differs between compounds; nearly all actives have a fitted effect of over 15% in size)
Procedure, shortened: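 Agonist-mode confirmation in the presence of the ER antagonist ICI-182,780 at 10.0nM final. Breast-derived VM7Luc4E2 reporter cells were exposed to compounds for 22hr, and ERE-driven luciferase was quantified by luminescence.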

[18] = qHTS assay to identify small molecule agonists or antagonists of the thyroid stimulating hormone receptor (TSHR) signaling pathway - wild type cell line counter screen (AID 1259384; calls by dose curve)
Procedure, shortened: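 Counter screen in untransfected Hek293: compounds (15-point titration, triplicate) plus phosphodiesterase inhibitor Ro20-1724 added after 18 h plating; 30 min RT. Intracellular cAMP via competitive d2/cryptate immunoassay, 1 h incubation.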

[19] = biological target: Estrogen receptor (Homo sapiens) (UniProt P03372); experiment: qHTS assay to identify small molecule antagonists of the estrogen receptor alpha (ER-alpha) signaling pathway using the BG1 cell line in the presence of 0.1 nM 17-beta-estradiol (AID 1259244); note: nearly all actives have a fitted effect of over 50% in size
Procedure, shortened: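 Antagonist mode: compounds in DMSO are pinned onto VM7Luc4E2 reporter cells, 0.1 nM final 17beta-estradiol is added, and after 22 h at 37C luciferase luminescence is measured with ONE-Glo.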

[20] = qHTS assay to identify small molecule phospholipidosis (PLD) inducers (AID 1259344; active = well fitted curve in the direction sought with a large enough effect; an effect the other way counts as inactive or inconclusive)
Procedure, shortened: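 Phospholipid accumulation was scored by imaging: fixed, Hoechst-counterstained HepG2 cells stained with LipidTOX Red after 24 h compound exposure at 37 C. Read-outs were pit count and pit intensity per well or per cell, with amiodarone and DMSO controls.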

Measured: Potency

Estrogen receptor (Homo sapiens), sequence (P03372 whole entry, looked up): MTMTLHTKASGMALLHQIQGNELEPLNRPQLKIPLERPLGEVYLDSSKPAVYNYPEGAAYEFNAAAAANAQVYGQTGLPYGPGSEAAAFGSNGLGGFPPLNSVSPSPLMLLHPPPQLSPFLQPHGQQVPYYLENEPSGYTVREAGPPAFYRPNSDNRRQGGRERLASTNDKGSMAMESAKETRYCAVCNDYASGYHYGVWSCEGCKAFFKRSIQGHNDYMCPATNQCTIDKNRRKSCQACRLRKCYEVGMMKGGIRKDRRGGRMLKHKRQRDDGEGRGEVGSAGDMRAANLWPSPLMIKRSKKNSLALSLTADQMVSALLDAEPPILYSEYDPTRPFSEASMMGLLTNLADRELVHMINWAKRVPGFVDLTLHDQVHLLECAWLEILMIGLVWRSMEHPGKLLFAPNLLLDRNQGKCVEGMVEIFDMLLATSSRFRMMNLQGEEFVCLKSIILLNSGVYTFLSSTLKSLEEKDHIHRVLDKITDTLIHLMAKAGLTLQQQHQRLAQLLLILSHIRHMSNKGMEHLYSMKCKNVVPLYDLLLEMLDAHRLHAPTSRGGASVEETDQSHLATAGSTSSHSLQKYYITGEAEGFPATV
Androgen receptor (Homo sapiens), sequence (P10275 whole entry, looked up): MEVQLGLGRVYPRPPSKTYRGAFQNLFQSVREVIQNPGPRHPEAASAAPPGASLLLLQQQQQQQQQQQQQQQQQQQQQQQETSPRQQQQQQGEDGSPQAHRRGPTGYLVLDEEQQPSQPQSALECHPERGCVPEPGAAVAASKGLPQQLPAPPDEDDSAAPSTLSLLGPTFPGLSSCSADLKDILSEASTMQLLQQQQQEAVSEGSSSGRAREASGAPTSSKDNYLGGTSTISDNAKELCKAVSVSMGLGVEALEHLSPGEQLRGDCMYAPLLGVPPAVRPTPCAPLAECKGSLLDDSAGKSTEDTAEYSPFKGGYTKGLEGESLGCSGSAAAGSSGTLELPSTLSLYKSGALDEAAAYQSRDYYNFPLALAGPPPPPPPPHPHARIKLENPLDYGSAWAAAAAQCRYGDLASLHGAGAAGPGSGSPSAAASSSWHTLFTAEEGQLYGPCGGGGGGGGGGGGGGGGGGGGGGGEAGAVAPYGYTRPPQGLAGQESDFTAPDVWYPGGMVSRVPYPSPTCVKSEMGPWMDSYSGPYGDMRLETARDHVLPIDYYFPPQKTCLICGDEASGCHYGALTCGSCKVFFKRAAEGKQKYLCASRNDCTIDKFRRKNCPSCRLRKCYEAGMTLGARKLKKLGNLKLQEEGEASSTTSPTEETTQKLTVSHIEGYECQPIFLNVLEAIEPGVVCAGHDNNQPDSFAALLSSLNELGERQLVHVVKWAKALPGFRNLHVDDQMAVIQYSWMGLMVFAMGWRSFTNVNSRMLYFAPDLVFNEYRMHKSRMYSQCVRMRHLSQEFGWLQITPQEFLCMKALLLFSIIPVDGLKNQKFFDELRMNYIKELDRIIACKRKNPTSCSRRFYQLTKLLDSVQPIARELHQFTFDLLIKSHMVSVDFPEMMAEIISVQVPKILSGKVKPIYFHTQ
Estrogen receptor beta (Homo sapiens), sequence (Q92731 whole entry, looked up): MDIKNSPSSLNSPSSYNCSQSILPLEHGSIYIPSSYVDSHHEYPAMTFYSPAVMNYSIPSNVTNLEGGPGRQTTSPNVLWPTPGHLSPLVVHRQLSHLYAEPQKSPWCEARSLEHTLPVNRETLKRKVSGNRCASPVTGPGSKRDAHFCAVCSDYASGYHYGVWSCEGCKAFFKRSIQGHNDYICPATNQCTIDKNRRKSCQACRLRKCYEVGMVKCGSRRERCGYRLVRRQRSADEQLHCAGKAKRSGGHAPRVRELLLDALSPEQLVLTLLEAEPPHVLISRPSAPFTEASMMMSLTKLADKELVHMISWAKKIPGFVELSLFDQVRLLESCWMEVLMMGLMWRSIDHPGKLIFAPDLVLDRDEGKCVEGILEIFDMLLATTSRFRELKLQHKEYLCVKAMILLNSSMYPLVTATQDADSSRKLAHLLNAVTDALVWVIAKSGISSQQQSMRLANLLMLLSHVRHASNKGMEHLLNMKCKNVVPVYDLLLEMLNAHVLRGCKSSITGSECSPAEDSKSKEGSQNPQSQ

CNC(=O)[C@H]1O[C@@H](n2cnc3c(NCc4cc(Cl)ccc4OCc4cc(C)no4)ncnc32)[C@H](O)[C@@H]1N
not listed: [19] | [20]
inactive: all other assays above

CC(C)c1ccc2cc(C(C)C)ccc2c1
not listed: [12] | [20]
inactive: all other assays above

COc1ccc2c(c1)C(=O)N(CCc1ccc(S(=O)(=O)NC(=O)NC3CCCCC3)cc1)C(=O)C2(C)C
active: [15] 21.1 µM
not listed: [7] | [11] | [12] | [14] | [19]
inactive: all other assays above

CCOC(=O)c1ncn2c1CN(C)C(=O)c1cc(F)ccc1-2
not listed: [8] | [11] | [12]
inactive: all other assays above

CCC(CC)CO
not listed: [11] | [12] | [14] | [20]
inactive: all other assays above

O=C(O)c1cc(Cl)cc([N+](=O)[O-])c1Cl
not listed: [11] | [12] | [20]
inactive: all other assays above

COc1nccnc1NS(=O)(=O)c1ccc(N)cc1
not listed: [14] | [17] | [19]
inactive: all other assays above

O=C(OCc1ccccc1)C(=O)OCc1ccccc1
not listed: [20]
inactive: all other assays above

C=C(C)C1CCC(C)(O)CC1 (stereo unspecified)
not listed: [7] | [8] | [20]
inactive: all other assays above

O=C(OCC(COC(=O)c1cccnc1)(COC(=O)c1cccnc1)COC(=O)c1cccnc1)c1cccnc1
not listed: [12]
inactive: all other assays above

Cc1cccc(C)c1NC(=O)c1ccccc1C(=O)O
inactive: all assays above

Cc1cc(C(C)(C)C)c(O)c(C)c1CC1=NCCN1
inactive: all assays above

O=C(OCC(O)CO)c1ccccc1Nc1ccnc2c(C(F)(F)F)cccc12 (stereo unspecified)
not listed: [10] | [11] | [12] | [14] | [16] | [20]
inactive: all other assays above

CCN(C)C(=O)Oc1cccc([C@H](C)N(C)C)c1
not listed: [7] | [14]
inactive: all other assays above

CCCCOC(=O)c1ccccc1
not listed: [7] | [11] | [12] | [20]
inactive: all other assays above
